High-throughput results: PubChem, National Center for Advancing Translational Sciences (NCATS)
TDP1 cell CPT: DT40-hTDP1 cell growth loss with CPT; actives 12% (n = 420,000); AID 686979; Potency, µM (series often up to 46.2 µM), hits mostly inhibitors; chicken DT40 Tdp1-/-;hTDP1 cells + 20 nM CPT, ATP luminescence, 48 h; further: nearly all actives have a fitted effect of over 55% in size
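Cell growth measured by CellTiter-Glo luminescence after a minimum 48 h, 37 C compound exposure with 20 nM CPT in Tdp1-knockout DT40 cells stably expressing hTDP1, seeded 400/well; qHTS titration format.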
HT1080-NT tox: kills 2HG-producing HT-1080-NT fibrosarcoma cells; actives 1.6% (n = 360,000); HT-1080-NT fibrosarcoma viability, CellTiter-Glo ATP luminescence, 48 h; AID 686970; Potency, µM (doses to about 46.1 µM), usual class: cytotoxic;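 further: NT is the 2HG producing partner of a matched IDH1 knockdown line; nearly all actives have a fitted effect of over 55% in size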
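Viability by CellTiter-Glo luminescence after 48 h compound exposure at 37C of HT-1080-NT cells (750/well, RPMI, 5% FBS). % activity scaled between DMSO wells and medium-only wells, then curve-fitted and categorized by curve class.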
HT1080 IDH1KD tx: kills HT-1080 cells with IDH1 knockdown; HT-1080 IDH1 knockdown viability, ATP luminescence, 48 h; Potency, µM (highest dose often 46.1 µM), hits mostly cytotoxic; actives 2% (n = 360,000)
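In this qHTS, HT-1080 cells depleted of IDH1 are exposed for 48 h at 37 °C to compound titrations. Toxicity is scored from CellTiter-Glo luminescence, with DMSO as full viability and medium alone as none.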
IL-1B inflam inh: blocks inflammasome-driven IL-1 beta release; actives 4.7% (n = 360,000); THP-1 LPS/ATP IL-1B secretion, AlphaLISA, 16 h; stronger effect = lower value; activity change, % at 57.5 µM; in the data active means activity change below about -50%; inconclusive means mostly about -30% to -49%
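Secreted IL-1B measured by AlphaLISA bead assay after 16 h compound exposure of THP-1 cells; compounds (final up to 57.5 uM) added 1 h before LPS (250 ng/mL) and ATP (1.25 mM) stimulation; lower signal means less secretion.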
DT40 TDP1 no CPT: qHTS for Inhibitors of human tyrosyl-DNA phosphodiesterase 1 (TDP1): qHTS in cells in absence of CPT | AID 686978, 2013 | Potency, µM (titrated, usually from 46.2 µM), usual class: inhibitors | DT40 Tdp1-/- hTDP1 cells, no CPT, ATP luminescence, 48 h | actives 15% (n = 420,000); further: nearly all actives have a fitted effect of over 55% in size
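Growth of hTDP1-complemented DT40 Tdp1-knockout cells is measured by ATP luminescence after at least 48 hr compound exposure at 37 °C, with DMSO substituting for the 20 nM CPT used in the parallel screen.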
Each line names hits and unclear results; the compound was inactive in the other large screens. In the library only some 19% were active in any assay of this set; here they are far more common. Unless noted, the call rests on the fitted dose curve; in most records, active means well fitted curve in the direction sought with a large enough effect; inconclusive means small, poorly fitted or top-dose-only effect, or another doubt; inactive means no such curve, though single readings can be large; an effect the other way counts as inactive or inconclusive.

CCOC(=O)[C@H]1[C@H]2COc3cc(OC)ccc3[C@@H]2N2C(=O)N(c3cccc(Cl)c3)C(=O)[C@@]12C	TDP1 cell CPT inconclusive, DT40 TDP1 no CPT 29.1µM
Cc1nc(COc2ccccc2Cl)sc1-c1ccnc(N)n1	TDP1 cell CPT inconclusive, IL-1B inflam inh -62, DT40 TDP1 no CPT inconclusive
COc1ccc2c(c1)CC/C(=C\c1ccc(OC)c(Cn3cccn3)c1)C2=O	TDP1 cell CPT 18µM, IL-1B inflam inh -52, DT40 TDP1 no CPT 26µM
COc1cc2c(cc1OC)C(c1ccccc1C(F)(F)F)CC(=O)N2 (configuration not stated)	IL-1B inflam inh -53, DT40 TDP1 no CPT inconclusive
Cn1c(=O)c2c(nc(Br)n2C/C=N/NC(N)=S)n(C)c1=O	TDP1 cell CPT 20.6µM, HT1080 IDH1KD tx inconclusive, DT40 TDP1 no CPT inconclusive (no result: IL-1B inflam inh)
O=C1NC[C@@H](c2ccccc2)OC(=O)[C@@H](Cc2ccc(F)cc2)CC/C=C/C[C@H]1CC(=O)N(CCO)Cc1ccccc1	TDP1 cell CPT 13µM, HT1080-NT tox inconclusive, IL-1B inflam inh inconclusive, DT40 TDP1 no CPT 18µM (no result: HT1080 IDH1KD tx)
CSC1=NC2(C[C@H]2c2ccccc2)C(=O)N1C (some centres not stated)	none
Cc1ccc(CC(=O)Nc2ncc([N+](=O)[O-])s2)cc1	TDP1 cell CPT inconclusive, DT40 TDP1 no CPT inconclusive
Cc1ccc(Cl)cc1N1CCN(C(=O)c2cc3c(-c4ccccc4F)nn(C)c3s2)CC1	TDP1 cell CPT inconclusive, DT40 TDP1 no CPT 14.6µM (no result: HT1080-NT tox, HT1080 IDH1KD tx, IL-1B inflam inh)
CC(=O)OCC(=O)[C@@]1(O)CCC2C3CCC4=CC(=O)CC[C@]4(C)C3[C@@H](O)C[C@@]21C (some centres not stated)	TDP1 cell CPT inconclusive (no result: HT1080-NT tox, HT1080 IDH1KD tx, IL-1B inflam inh)
O=c1c(-c2ccc(F)c(F)c2)nc2cncnc2n1Cc1ccc(F)cc1	TDP1 cell CPT 15µM, DT40 TDP1 no CPT 16µM (no result: HT1080-NT tox, HT1080 IDH1KD tx, IL-1B inflam inh)
CC(=O)Nc1cccc(/C(C)=N/NC(=O)c2ccc(NS(=O)(=O)c3cccs3)cc2)c1	none
CCOC(=O)[C@]12CCCC=C1N(Cc1cccc3ccccc13)C(=O)[C@H](CC(=O)NCc1ccc(OC)c(OC)c1)C2	TDP1 cell CPT inconclusive, HT1080-NT tox inconclusive, HT1080 IDH1KD tx inconclusive, IL-1B inflam inh -69.2, DT40 TDP1 no CPT 16.4µM
CCN(Cc1cnn(C)c1)C(=O)c1ccc2nc(Cc3cccc(Cl)c3)oc2c1	TDP1 cell CPT 23µM, DT40 TDP1 no CPT 23µM
CCN(CC)CCNC(=O)c1ccc(NC(=O)c2cc(S(=O)(=O)N3CCCCC3)ccc2N2CCOCC2)cc1	none
CSc1nnc(-c2cc3c(-c4ccccc4)nn(C)c3s2)n1C	TDP1 cell CPT inconclusive, IL-1B inflam inh inconclusive, DT40 TDP1 no CPT 23µM
COc1ccc(C2(c3ccc(OC)cc3)NC(=O)N(CC(=O)N(C)C)C2=O)cc1	none
CCCCCc1cc(=O)oc2c(C(CCN3CCN(c4ccccc4)CC3)c3ccc4c(c3)OCO4)c(OC)cc(OC)c12 (configuration not stated)	TDP1 cell CPT 26µM, DT40 TDP1 no CPT 16µM
CCc1ccc(S(=O)(=O)c2nnn3c2nc(Nc2cc(OC)cc(OC)c2)c2cc(Cl)ccc23)cc1	TDP1 cell CPT inconclusive (no result: HT1080-NT tox, HT1080 IDH1KD tx, IL-1B inflam inh)
O=C(COc1ccccc1[N+](=O)[O-])N1CCC(c2nc3ccccc3o2)CC1	TDP1 cell CPT inconclusive, DT40 TDP1 no CPT 18.4µM (no result: HT1080-NT tox, HT1080 IDH1KD tx, IL-1B inflam inh)
COc1cccc(C2N(Cc3ccccc3)C(=O)C2(F)F)c1OC (configuration not stated)	none
COc1ccc(N2CCN(C(c3nnnn3C3CCCC3)C(C)C)CC2)cc1 (configuration not stated)	TDP1 cell CPT 21µM, DT40 TDP1 no CPT 18µM
CCOC(=O)COc1ccccc1/C=C\[N+](=O)[O-]	TDP1 cell CPT 2.6µM, HT1080-NT tox 8.2µM, HT1080 IDH1KD tx 2.9µM, IL-1B inflam inh -100, DT40 TDP1 no CPT 1.6µM
Fc1cccc(CCN2CCNC[C@@H]2c2ccccc2)c1	TDP1 cell CPT inconclusive, DT40 TDP1 no CPT inconclusive
CCOc1ccc(N2C(=O)CC(C(C)c3ccccc3)C2=O)cc1 (configuration not stated)	none
O=C(c1cccs1)N1C[C@@H](O)[C@H](n2cc(-c3ccc(F)cc3)nn2)C[C@@H]1c1ccc(Cl)cc1	TDP1 cell CPT inconclusive, HT1080-NT tox inconclusive, HT1080 IDH1KD tx inconclusive, DT40 TDP1 no CPT 23µM
COC(=O)[C@]12CCCCC=C1N(Cc1ccccc1)C(=O)[C@H](CC(=O)NCCC(C)C)C2	TDP1 cell CPT inconclusive, DT40 TDP1 no CPT inconclusive
